Bioassay records from PubChem.
Most compounds without a hit are left out; they make up all but 7% or so of the library.
S2 tox: Viability Counterscreen for Primary qHTS for Inhibitors of ATXN expression | Potency, µM (top dose mostly 56.7 µM), usual class: cytotoxic | S2 cells (HEK-293 line with an ATXN2-luciferase reporter) viability, CellTiter-Fluor protease fluorescence, 24 h | 400,000 compounds, 0.49% hits | AID 651635, 2014; also: potency is read from the fitted curve at half-maximal effect; nearly all actives have a fitted effect of over 40% in size
DRD3 antagonist: qHTS of D3 Dopamine Receptor Antagonist: qHTS; D3R cells, DiscoveRx beta-arrestin luminescence, antagonist mode; stronger effect = lower value; AID 652054, 2013; D(3) dopamine receptor (Homo sapiens), P35462; max response, negative = inhibition, %; 360,000 compounds, 2.5% hits; in the data active = max response below about -50%; inconclusive = no clear call, values can overlap the other calls; also: % is scaled to controls: 0 for no effect and ±100 for the full control effect
Target sequence (P35462 whole entry, looked up): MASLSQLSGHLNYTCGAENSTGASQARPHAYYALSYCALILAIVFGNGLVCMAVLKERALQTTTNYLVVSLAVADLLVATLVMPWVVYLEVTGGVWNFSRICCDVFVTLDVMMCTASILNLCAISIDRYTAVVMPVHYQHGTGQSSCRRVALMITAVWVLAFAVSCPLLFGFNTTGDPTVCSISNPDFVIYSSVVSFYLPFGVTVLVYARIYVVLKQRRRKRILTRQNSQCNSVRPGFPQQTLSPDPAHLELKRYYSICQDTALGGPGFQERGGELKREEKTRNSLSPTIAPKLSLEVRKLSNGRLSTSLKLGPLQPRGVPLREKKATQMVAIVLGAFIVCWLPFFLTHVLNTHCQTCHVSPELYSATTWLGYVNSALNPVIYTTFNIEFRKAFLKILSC
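Cells expressing the human receptor were seeded at 1500 cells/well, incubated overnight at 37 degrees C in 5% CO2, then exposed to library compounds with dopamine controls for 90 minutes at 37 degrees C before luminescent detection.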
DRD3 agonist: qHTS of D3 Dopamine Receptor Agonist: qHTS. D3R DiscoveRx beta-arrestin cells, luminescence, 90 min. D(3) dopamine receptor (Homo sapiens), P35462. 410,000 compounds, 0.58% hits. AID 652048, 2013. max activation, %; in the data active = max activation above about 30%; also: 0% is about no effect
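Cells at 1500/well, incubated overnight, then treated with pinned compounds (dopamine as control) for 90 min at 37 degrees C. DiscoveRx reagent added for 30 - 60 minutes at room temperature; luminescence read.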
IL-1B inflam inh: qHTS for Inhibitors of Inflammasome Signaling: IL-1-beta AlphaLISA Primary Screen | activity change, % at 57.5 µM | AID 743279, 2014 | THP-1 LPS/ATP IL-1B secretion, AlphaLISA, 16 h; stronger effect = lower value | 360,000 compounds, 4.7% hits; in the data active = activity change below about -50%; inconclusive = mostly about -30% to -49%; also: % is scaled to controls: 0 for no effect and ±100 for the full control effect
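Secreted IL-1B measured by AlphaLISA bead assay after 16 h compound exposure of THP-1 cells; compounds (final up to 57.5 uM) added 1 h before LPS (250 ng/mL) and ATP (1.25 mM) stimulation; lower signal means less secretion.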
ATXN2 expr inh: Primary qHTS for Inhibitors of ATXN expression; HEK-293 ATXN2-luciferase reporter, luminescence, 24 h; Potency, µM (doses to about 57 µM), inactives show at the top dose activity change, negative = inhibition, actives largely listed as inhibitors; 360,000 compounds, 0.72% hits; also: potency is read from the fitted curve at half-maximal effect; % is scaled to controls: 0 for no effect and ±100 for the full control effect; nearly all actives have a fitted effect of over 55% in size
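qHTS (up to 57 uM final) was run with 24 h compound exposure of reporter cells at 37 °C. Each well was multiplexed: SteadyGlo luminescence measured ATXN2-luciferase expression after a fluorogenic Gly-Phe-AFC viability readout (25 uM final).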
Integrin act MD: qHTS for Activators of Integrin-Mediated Alleviation for Muscular Dystrophy. Potency, µM (series often up to 38.3 µM), inactives show top-dose activation, usual class: activators. 350,000 compounds, 0.064% hits. alpha7betagal myoblasts, beta-gal FDG fluorescence, 48 h. AID 624291, 2012;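 also: potency is read from the fitted curve at half-maximal effect; 100% = response of the positive control SU9516; nearly all actives have a fitted effect of over 60% in size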
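alpha7betagal+/- myoblasts (passage 13, 250/well) treated 48 h at 37C with compounds at 1:260 dilution of DMSO stock. Lysed, then beta-galactosidase activity read as FDG fluorescence (ex 480/em 540) after 30 min, with pre-read for autofluorescence.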
Numbers without * were called inactive; i = inactive; ? = inconclusive; · = no result shown; [ ] = another dose, or the depositor's remark. Unless noted, calls follow the shape of the dose curve; as a rule, active = well fitted curve in the direction sought with a large enough effect; inconclusive = small, poorly fitted or top-dose-only effect, or another doubt; inactive = no such curve, though single readings can be large; an effect the other way counts as inactive or inconclusive.

SMILES	S2 tox	DRD3 antagonist	DRD3 agonist	IL-1B inflam inh	ATXN2 expr inh	Integrin act MD
CCN(C(=O)C(C)N1C(=O)/C(=C/c2ccco2)SC1=S)C1CCS(=O)(=O)C1 (stereo not given)	·	-15	-3	-88*	-37%	-52%
CC(=O)Nc1ccc(S(=O)(=O)Nc2nc3ccc(C)cc3s2)cc1	i	?	-1	25	9%	16%
CCN1CCN(CCCOc2ccc(-c3ccccc3)cc2)CC1	?	?	-15	-56*	?	-51%
COCCn1nnnc1C(c1cccc(C(F)(F)F)c1)N1CCN(Cc2ccccc2)CC1 (stereo not given)	i	?	-2	-24	-5%	19%
CCOc1ccc(NC(=O)C2CCN(S(=O)(=O)c3ccc4c(c3)CC(C)N4C(C)=O)CC2)cc1 (stereo not given)	i	16	8	52	?	-27%
CCOc1ccc(C(=O)NCCc2cnc[nH]2)cc1	i	2	2	32	-10%	-1%
C[C@H](c1ccccc1)N1C[C@@H](COCc2ccccc2)Oc2cc(N3CC[C@H](O)C3)ccc2S1(=O)=O	?	46	5	-1	-16%	·
COc1ccccc1NS(=O)(=O)c1cc(NC(=O)Nc2ccccc2)ccc1N1CCCCC1	i	-19	7	12	10%	13%
FC(F)(F)c1ccccc1NC(=S)NC1CCN(Cc2ccccc2)CC1	?	-58*	-20	-9	1%[11.3 µM]	-33%
CC(NC(=O)c1ccc([N+](=O)[O-])o1)C1CC2CCC1C2 (stereo not given)	?	1	1	-92*	-20%	-66%
CCOC(=O)N1CCC(n2c(SCC(=O)OCc3ccccc3)nc3ccsc3c2=O)CC1	i	-12	1	-7	-20%	-12%
COc1ccc([N+](=O)[O-])cc1NC(=O)Cc1ccccc1Cl	?	4	4	10	1%	-12%
CC(C)C[C@H]1CNC(=S)N1C[C@H]1CCCN1C[C@H](Cc1ccccc1)N1C[C@H](Cc2ccc(O)cc2)N(CC2CCCCCC2)C1=S	16µM*	32	9	-12	?	·
Fc1ccc(/C=N/n2c(C3CCCCC3)n[nH]c2=S)cc1	?	2	-1	-2	-21%	-19%
Cc1ccc(CN2CCN(/N=C/c3cc(Br)ccc3O)CC2)cc1	i	-87*	-37	14	-16%	7%
CC(=O)N1CCc2cc(S(=O)(=O)NC(Cc3ccccc3)C(=O)Nc3cc(C)ccn3)ccc21 (stereo not given)	i	-71*	-12	3	-18%	-16%
COc1ccc(CNC2CCCc3ccccc32)cc1OC (stereo not given)	i	4	-24	-8	-13%	?
O=C(c1ccccc1)c1c[nH]c(C(=O)C(Cl)(Cl)Cl)c1	i	-15	2	-18	-2%	1%
CCCc1cc(C(=O)N2CCN(c3ccccc3C)CC2)cs1	i	6	-14	-3	1%	8%
CC(NNC(=S)N1CCN(c2ccccn2)CC1)c1nccc2ccccc12 (stereo not given)	11µM*	?	-7	-101*	?	-48%
CC(=O)/C(=C/c1ccccc1)C(=O)Nc1ccccc1C	?	?	-2	-104*	·	-2%
N#C/C(=C\c1ccc([N+](=O)[O-])o1)c1nc2ccccc2[nH]1	i	-29	45*	-101*	13µM*	-58%
O=c1/c(=C/c2ccco2)sc2n1CN(c1ccccc1)CN=2	i	-17	-7	-16	4%	-7%
CCc1nn(CCCC(=O)NCc2cc(Br)ccc2OC)c(=O)c2cc3occc3n12	i	10	4	-56*	-25%	-6%
O=C(CCCN1C(=O)/C(=C/c2ccccc2Cl)SC1=S)N1CCOCC1	i	-16	-2	?	-35%	-47%
SMILES	S2 tox	DRD3 antagonist	DRD3 agonist	IL-1B inflam inh	ATXN2 expr inh	Integrin act MD
O=C(O)c1cc(-c2cccc(Cl)c2)nc2nc(N3CCCCC3)sc12	i	1	-2	17	2%	-3%
O=S(=O)(N/N=C/c1c(F)cccc1Cl)c1ccccc1	i	-20	-3	-4	-7%	-23%
CSCCC(C(=O)NCc1ccccc1)n1c(Cc2cc(F)cc(F)c2)nc2ccccc21 (stereo not given)	·	1	9	-22	·	·
CCCCNC(=O)Oc1cccc(N2CCCC2=O)c1	i	-69*	5	-12	26%	-13%
Cc1cc(C)cc(NC(=O)C(Sc2ncnc3ccccc23)c2ccccc2)c1 (stereo not given)	i	-30	-6	-58*	2%	-28%
CCOC(=O)c1c(NC(=O)CN2CCN(C)CC2)sc(C(=O)Nc2ccccc2)c1C	i	-1	-1	-162*	43%	-64%
CSc1ncccc1C(=O)Nc1nc(C(C)(C)C)cs1	i	1	1	-18	33%	-17%
Cc1nc2ccc(S(=O)(=O)N3CCCCC3)cc2s1	i	-3	-3	6	-5%	7%
CCN(CC)CCNC(=S)Nc1ccc(Cl)cc1	i	-51*	-11	-9	-5%	5%
O=C(/C=C/c1ccccc1Cl)Nc1cccc(O)c1	i	6	-2	-13	·	1%
COc1ccc(NC(=O)C(Cl)=C(Cl)Cl)cn1	i	6	7	-97*	-17%	-60%
CN1CCC(N(C)C(=O)/C=C/c2cn(-c3ccccc3)nc2-c2cccs2)CC1	?	0	-11	-91*	-31%	?
CC(=O)Nc1ccc(Nc2nc(C)c([N+](=O)[O-])c(N(C)c3ccccc3)n2)cc1	?	6	-3	?	?	-27%
Cc1cccc(NC(=O)c2ccc([N+](=O)[O-])o2)n1	?	0	-3	0	-21%	-59%
CCCCNC(=S)NCC(c1ccccc1)c1c[nH]c2ccccc12 (stereo not given)	?	-16	-11	-19	?	0%
O=C(c1ccc2c(c1)OCO2)C1CCCN(Cc2ccc(OC(F)F)cc2)C1 (stereo not given)	i	-76*	-3	-5	·	-25%
CCOc1cc(C=C(C(=O)OC)C(=O)OC)ccc1OCc1ccc([N+](=O)[O-])cc1	?	?	-7	-118*	32µM*	-68%
CCOC(=O)C1(CCOc2ccccc2)CCN(Cc2cccc(OC)c2OC)CC1	i	3	-20	-88*	-38%	-48%
